# Calls of active or inactive are those of the source.
# Tests used:
# Albumin (Bos taurus) = Albumin (Bos taurus) (UniProt P02769); assay: compounds binding labelled BSA control protein – biochemical, small-molecule microarray, Alexa647 label, 635/667 nm fluorescence, artefact control for SMM control protein annotation, profiling panel (AID 1118); settings: BSA-A647 binding, fluorescence 635 nm, higher = more signal;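 also: score merges 667 nm emission intensity and signal-to-noise per printed compound spot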
# Sequence of Albumin (Bos taurus) (P02769 whole entry, looked up): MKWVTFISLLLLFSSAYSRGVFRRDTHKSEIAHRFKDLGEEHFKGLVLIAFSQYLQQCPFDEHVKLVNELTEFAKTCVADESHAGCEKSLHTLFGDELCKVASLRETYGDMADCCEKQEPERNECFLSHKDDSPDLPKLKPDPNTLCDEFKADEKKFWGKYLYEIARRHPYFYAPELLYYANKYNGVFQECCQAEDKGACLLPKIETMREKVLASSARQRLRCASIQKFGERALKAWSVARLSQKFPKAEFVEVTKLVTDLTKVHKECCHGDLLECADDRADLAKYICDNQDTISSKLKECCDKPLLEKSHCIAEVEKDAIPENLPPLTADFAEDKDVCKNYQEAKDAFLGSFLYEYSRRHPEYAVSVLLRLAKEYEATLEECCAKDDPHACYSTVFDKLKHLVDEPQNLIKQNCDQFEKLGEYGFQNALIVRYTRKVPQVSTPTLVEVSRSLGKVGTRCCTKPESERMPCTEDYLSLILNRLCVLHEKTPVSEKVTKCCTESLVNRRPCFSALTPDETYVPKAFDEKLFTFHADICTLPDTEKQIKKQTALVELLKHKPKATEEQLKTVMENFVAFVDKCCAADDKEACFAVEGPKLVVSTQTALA
# [1] = probe aXIP binding to arrayed compounds – biochemical, NeuroSMM set, 635/667 nm fluorescence, primary screen (AID 1119); settings: small-molecule microarray, higher = more signal, called active from +8 up or from −8 down;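 also: probe is the protein aXip251-270 applied at 1 µg/mL to compound-printed slides; binding of probe to printed compounds measured as 667 nm fluorescence plus signal to noise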
# [2] = probe aNOTCH3 binding on compound microarray – biochemical, small-molecule microarray, 635/667 nm fluorescence, primary screen (AID 1120); settings: higher = more signal;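 also: probe is a biotin-tagged antibody raised against NOTCH3 rather than NOTCH3 protein; score merges spot fluorescence near 667 nm with spot signal to noise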
# [3] = probe aNOTCH2 binding on compound microarray – biochemical, small-molecule microarray, 635/667 nm fluorescence, primary screen (AID 1121); settings: higher = more signal;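 also: score merges feature fluorescence read at 667 nm with its signal to noise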
# [4] = target: Carbonic anhydrase 2 (Homo sapiens) (UniProt P00918); assay: compounds binding carbonic anhydrase 2 – biochemical, small-molecule microarray, Alexa647-labelled CAII, profiling panel (AID 1122); settings: CAII-A647 binding fluorescence, higher = more signal
# [5] = COS7 lysate on small-molecule microarray, probe aHis, 635 nm (AID 1123); settings: COS7 cell lysate, fluorescence, higher = more signal;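 also: z-score combines 667nm fluorescence intensity with signal-to-noise per printed compound spot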
# [6] = probe aLAP1 signal on lysate-treated microarray – cell lysate, small-molecule microarray, COS7 lysate, primary screen (AID 1124); settings: probe aLAP1, fluorescence, higher = more signal;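 also: lysate comes from COS7 cells expressing LAP1 and is applied at 0.3 µg/mL; score merges spot fluorescence near 667 nm with signal-to-noise over triplicate slides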
# Sam68 (KHDRBS1) = assay: compounds binding KHDRBS1 protein – biochemical, small-molecule microarray, 635 nm fluorescence, primary screen (AID 1125); settings: higher = more signal;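 also: score merges 667 nm channel intensity with signal to noise over triplicate slides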
# [7] = tested on: Chordin-like protein 2 (CHRDL2); assay: compounds binding chordin-like 2 – biochemical, small-molecule microarray, 635 nm fluorescence, primary screen (AID 1126); settings: fluorescence 635 nm, higher = more signal;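 also: printed compound slides probed with Chrdl2 protein at 4 µg/mL for 1 h at 4 C; score merges 667 nm emission intensity with signal to noise over three replicate slides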
# [8] = target: Concanavalin-A (Canavalia ensiformis) (UniProt P02866); assay: compounds binding concanavalin A lectin – biochemical, small-molecule microarray, Alexa647 label, 635 nm, artefact control for SMM control protein annotation, primary screen (AID 1127); settings: ConA-A647 binding fluorescence, higher = more signal;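 also: z combines 667 nm emission intensity with signal-to-noise across three replicate slides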
# Sequence of Concanavalin-A (Canavalia ensiformis) (P02866 whole entry, looked up): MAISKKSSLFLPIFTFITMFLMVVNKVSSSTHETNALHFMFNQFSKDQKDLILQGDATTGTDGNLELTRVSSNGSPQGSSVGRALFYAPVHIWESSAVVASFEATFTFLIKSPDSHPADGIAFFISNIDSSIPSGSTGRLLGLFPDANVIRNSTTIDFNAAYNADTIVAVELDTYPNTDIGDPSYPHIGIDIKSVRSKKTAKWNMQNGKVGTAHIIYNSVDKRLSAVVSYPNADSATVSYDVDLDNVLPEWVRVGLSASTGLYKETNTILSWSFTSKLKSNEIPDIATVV
# [9] = compounds binding Alexa647 anti-His antibody – biochemical, small-molecule microarray, 635 nm fluorescence, artefact control for SMM control protein annotation, primary screen (AID 1128); settings: higher = more signal;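 also: score merges feature fluorescence with signal-to-noise for each printed compound spot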
# [10] = tested on: Human papillomavirus type 1a E7 protein (residues 1-88); assay: HPV1a E7 small-molecule binders, primary screen, biochemical, small-molecule microarray, residues 1-88, 635 nm (AID 1129); settings: small-molecule microarray binding, fluorescence 635 nm; higher = more signal
# [11] = target: Focal adhesion kinase 1 (Homo sapiens) (UniProt Q05397); assay: PTK2 protein binding on printed compound slides – biochemical, small-molecule microarray, 635/667 nm fluorescence, BSA, DTT, primary screen (AID 1130); settings: 635 nm fluorescence, higher = more signal;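 also: composite of spot emission at 667 nm and signal to noise over triplicate slides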
# Sequence of Focal adhesion kinase 1 (Homo sapiens) (Q05397 whole entry, looked up): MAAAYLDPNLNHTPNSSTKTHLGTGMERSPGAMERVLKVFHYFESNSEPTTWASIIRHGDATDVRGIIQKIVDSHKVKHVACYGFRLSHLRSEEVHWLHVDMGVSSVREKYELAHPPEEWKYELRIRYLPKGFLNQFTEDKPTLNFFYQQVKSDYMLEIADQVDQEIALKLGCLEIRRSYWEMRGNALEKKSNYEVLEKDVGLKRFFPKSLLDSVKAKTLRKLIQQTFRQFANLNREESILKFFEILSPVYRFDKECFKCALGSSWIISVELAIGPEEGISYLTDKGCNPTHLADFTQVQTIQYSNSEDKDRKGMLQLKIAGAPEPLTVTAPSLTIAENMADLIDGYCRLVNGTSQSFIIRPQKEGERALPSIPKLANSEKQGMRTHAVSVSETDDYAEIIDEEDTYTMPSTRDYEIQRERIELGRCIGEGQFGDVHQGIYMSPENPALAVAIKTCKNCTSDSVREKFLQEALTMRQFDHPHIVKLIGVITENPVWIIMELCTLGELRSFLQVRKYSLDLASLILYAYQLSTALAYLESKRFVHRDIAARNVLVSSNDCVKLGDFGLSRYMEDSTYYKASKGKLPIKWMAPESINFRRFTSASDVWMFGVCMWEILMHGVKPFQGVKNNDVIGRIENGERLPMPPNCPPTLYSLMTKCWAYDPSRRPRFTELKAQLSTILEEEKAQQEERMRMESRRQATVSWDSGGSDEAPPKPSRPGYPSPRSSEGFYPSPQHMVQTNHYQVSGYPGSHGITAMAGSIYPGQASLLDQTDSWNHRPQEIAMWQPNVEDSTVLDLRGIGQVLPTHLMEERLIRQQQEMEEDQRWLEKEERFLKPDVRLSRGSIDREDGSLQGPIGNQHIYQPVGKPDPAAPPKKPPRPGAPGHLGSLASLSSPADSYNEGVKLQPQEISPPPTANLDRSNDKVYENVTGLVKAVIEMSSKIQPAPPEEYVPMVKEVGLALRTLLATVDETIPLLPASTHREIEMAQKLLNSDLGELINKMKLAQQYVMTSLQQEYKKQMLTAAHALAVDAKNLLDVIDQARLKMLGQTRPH
# [12] = tested on: Fibrinogen (Alexa647-labelled); assay: Alexa647-fibrinogen binding to printed small molecules – biochemical, small-molecule microarray, 635/667 nm fluorescence, artefact control for SMM control-protein annotation, profiling panel (AID 1131); settings: fibrinogen-A647 binding fluorescence, higher = more signal;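 also: z-score merges 667 nm fluorescence with per-spot signal-to-noise over triplicate slides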
# [13] = target: Follistatin (Homo sapiens) (UniProt P19883); assay: FST protein binding to printed compounds – biochemical, small-molecule microarray, 635/667 nm fluorescence, primary screen (AID 1132); settings: 635 nm fluorescence, higher = more signal
# Sequence of Follistatin (Homo sapiens) (P19883 whole entry, looked up): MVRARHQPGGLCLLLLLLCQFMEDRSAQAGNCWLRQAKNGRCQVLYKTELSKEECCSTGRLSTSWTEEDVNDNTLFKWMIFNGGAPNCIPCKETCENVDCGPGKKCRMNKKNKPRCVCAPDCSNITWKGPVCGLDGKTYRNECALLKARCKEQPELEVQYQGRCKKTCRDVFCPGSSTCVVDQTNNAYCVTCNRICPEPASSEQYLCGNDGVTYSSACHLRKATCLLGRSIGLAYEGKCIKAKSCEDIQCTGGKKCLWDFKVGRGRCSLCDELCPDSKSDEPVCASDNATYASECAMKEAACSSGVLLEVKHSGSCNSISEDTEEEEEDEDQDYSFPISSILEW
# [14] = target: Fibroblast growth factor 2 (Homo sapiens) (UniProt P09038); assay: basic fibroblast growth factor binding to printed compounds – biochemical, small-molecule microarray, 635/667 nm fluorescence, primary screen (AID 1133); settings: FGF2, fluorescence 635/667, higher = more signal
# Sequence of Fibroblast growth factor 2 (Homo sapiens) (P09038 whole entry, looked up): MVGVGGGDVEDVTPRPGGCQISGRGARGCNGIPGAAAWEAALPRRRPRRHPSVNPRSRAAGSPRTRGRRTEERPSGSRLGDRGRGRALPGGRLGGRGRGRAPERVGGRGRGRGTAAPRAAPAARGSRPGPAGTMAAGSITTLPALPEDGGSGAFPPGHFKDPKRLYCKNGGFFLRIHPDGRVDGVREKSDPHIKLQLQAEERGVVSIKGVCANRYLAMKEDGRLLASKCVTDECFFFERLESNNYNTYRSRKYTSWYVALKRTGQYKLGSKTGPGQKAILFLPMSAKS
# [15] = JC-1 mitochondrial potential readout, lung cancer cells – cell-based, A549, JC-1 fluorescence, basal, 24 h, 100 nL, profiling panel (AID 1138); settings: higher = more signal;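 also: A549 lung adenocarcinoma cells under basal conditions with no added stimulus; test concentration not given here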
# Lefty1 = Lefty1 protein binding to printed compounds – biochemical, small-molecule microarray, 635/667 nm fluorescence, primary screen (AID 1139); settings: fluorescence 635/667, higher = more signal
# [16] = tested on: wheat germ agglutinin (Triticum aestivum), Alexa647-labelled; assay: Alexa647-WGA lectin binding to printed small molecules – biochemical, small-molecule microarray, 635/667 nm fluorescence, artefact control for SMM control-protein annotation, profiling panel (AID 1140); settings: WGA-A647 binding, 635 nm fluorescence, higher = more signal;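 also: score merges 667 nm feature emission with signal to noise over triplicate slides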
# [17] = target: Luciferin 4-monooxygenase (Photinus pyralis) (UniProt P08659); assay: inhibition of purified Photinus pyralis luciferase – biochemical, luminescence, purified enzyme, 2006 set, primary screen (AID 1141); settings: purified firefly luciferase, SteadyGlo luminescence, 30 min; higher = more signal, called active from +8 up or from −8 down;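 also: cell-free assay with purified firefly luciferase at 100 ng per well in PBS; test concentration not given here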
# Sequence of Luciferin 4-monooxygenase (Photinus pyralis) (P08659 whole entry, looked up): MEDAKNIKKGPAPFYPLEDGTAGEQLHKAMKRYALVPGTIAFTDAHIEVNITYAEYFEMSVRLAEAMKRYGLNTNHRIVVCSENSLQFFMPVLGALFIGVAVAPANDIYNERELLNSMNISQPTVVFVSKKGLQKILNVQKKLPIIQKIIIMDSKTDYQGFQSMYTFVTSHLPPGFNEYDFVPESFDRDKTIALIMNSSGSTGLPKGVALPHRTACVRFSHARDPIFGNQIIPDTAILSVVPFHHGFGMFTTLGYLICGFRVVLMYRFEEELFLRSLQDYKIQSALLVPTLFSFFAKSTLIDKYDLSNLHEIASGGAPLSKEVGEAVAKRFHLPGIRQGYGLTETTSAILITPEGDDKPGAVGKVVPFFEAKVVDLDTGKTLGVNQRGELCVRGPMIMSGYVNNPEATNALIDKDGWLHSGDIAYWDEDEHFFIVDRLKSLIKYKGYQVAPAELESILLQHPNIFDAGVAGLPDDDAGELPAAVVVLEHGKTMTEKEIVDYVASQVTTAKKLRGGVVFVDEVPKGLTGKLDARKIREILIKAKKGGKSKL
Structure (SMILES),composite z-score (Albumin (Bos taurus)),composite Z-score [1],composite z-score [2],composite z-score [3],composite z-score [4],composite z-score [5],composite z-score [6],composite z-score (Sam68 (KHDRBS1)),composite z-score [7],composite z-score [8],composite z-score [9],composite z-score [10],composite z-score [11],composite z-score [12],composite z-score [13],composite z-score [14],z-score [15],composite z-score (Lefty1),composite z-score [16],z-score [17]
COC(=O)[C@@]1(Cc2ccc(F)cc2)[C@H]2c3cc(C(=O)N4CCCC4)n(Cc4cc(C)n(C)n4)c3C[C@H]2CN1C(=O)c1ccccc1,1.09,2.46 (inactive),0.318,0.385,0.664,3.58,1.14,1.32,-0.642,1.14,1.85,1.26,1.03,1.01,0.392,-0.47,0.0507,-0.847,0.628,0.609 (inactive)
COC(=O)[C@@]1(Cc2ccc(F)cc2)[C@H]2c3cc(C(=O)N(C)C)n(Cc4nc5ccccc5[nH]4)c3C[C@H]2CN1C(=O)c1ccccc1,1.05,0.0895 (inactive),0.392,0.0274,0.824,3.03,0.35,0.651,-0.41,0.683,1.11,1.28,0.187,0.843,0.526,-0.634,-0.0117,-0.0816,0.488,-0.625 (inactive)
C=CC[C@]1(C(=O)N2CCCCC2)N=C(c2ccc(OCCCO)cc2)O[C@H]1c1ccccc1,0.579,0.458 (inactive),0.748,0.429,0.63,2.04,0.488,1.31,0.238,0.387,2.2,1.19,0.702,0.928,1.3,-0.165,1.48,-0.395,0.676,-0.728 (inactive)
CCOC(=O)C[C@H]1[C@H](OC(=O)Cc2ccc3c(c2)OCO3)[C@@H](NC(=O)c2ccc(-c3ccccc3)cc2)c2cc(OCCCO)ccc2N1C(=O)Cc1ccc(OC)cc1,0.641,0.0844 (inactive),0.121,0.0126,0.0713,0.365,0.597,0.843,0.236,0.152,0.0923,0.516,0.165,0.872,0.518,0.28,1.24,0.475,0.415,-1.11 (inactive)
COc1ccc(CCN2C(=O)[C@@]3(Cc4ccccc42)c2ccccc2C(=O)N(Cc2ccccc2C(F)(F)F)[C@H]3c2ccc(CO)cc2)cc1,-0.951,0.319 (inactive),-0.0718,-0.193,0.107,0.387,0.184,0.242,0.736,1.13,0.752,-0.175,-0.324,0.732,1.12,0.83,-0.963,0.541,0.461,0.642 (inactive)
CN(C)CCCCCCNC(=O)[C@@H]1C[C@@H]2C(=O)N[C@@H](CCCCN)C(=O)N2[C@@H]1c1cccc(OCCO)c1,1.05,7.35 (inactive),1.79,0.72,0.92,2.35,1.2,1.32,1.2,1.24,3.24,1.31,2.31,1.01,1.45,1.59,1.08,1.66,1.62,-1.61 (inactive)
C=C(COC)/C(=C/C[C@@H](OC(C)=O)c1ccc(OCCO)cc1)c1cc(C(=O)OC)ccc1OC,0.616,-0.064 (inactive),0.0873,-0.118,0.591,0.669,-0.413,1.27,0.784,0.699,0.531,1.21,0.481,-0.367,1.25,1.5,0.371,1.19,0.195,-0.371 (inactive)
COCCOC(=O)N1C(=O)[C@@]2(c3cc(C#Cc4ccc(OC)cc4)ccc31)[C@H](C(=O)N1CCCCCCC1)[C@H]1C(=O)O[C@H](c3ccccc3)[C@H](c3ccccc3)N1[C@@H]2c1ccc(OCCO)cc1,-1.25,3.51 (inactive),0.872,0.711,0.712,1.49,0.913,1.3,1.48,0.987,0.885,0.94,0.409,0.905,1.58,2.1,-0.951,1.36,1.32,-2.56 (inactive)
COCCCNC(=O)[C@@]1(Cc2ccccc2)N=C(c2ccc(OCCCO)cc2)O[C@H]1c1ccccc1,0.893,1.14 (inactive),0.374,0.308,0.79,2.9,-0.0127,1.29,-1.1,1.12,3.17,1.26,0.102,0.959,0.448,0.706,0.26,-0.559,1.11,-0.391 (inactive)
CCCC=C(CCC)[C@@H](NC(=O)Oc1ccc(F)cc1)c1ccc(C(=O)OC)cc1,0.673,-0.594 (inactive),0.209,-0.0817,0.31,1.9,0.0052,1.19,-0.813,0.977,0.421,1.15,0.401,0.906,0.746,-0.161,2.89,-0.186,1.09,0.516 (inactive)
